Measurements taken from PubChem BioAssay (NCATS).
Inconclusive results are not listed. The source made the active and inactive calls. Unless noted, calls follow the shape of the dose curve; as a rule, active = well fitted curve in the direction sought with a large enough effect; inconclusive = small, poorly fitted or top-dose-only effect, or another doubt; inactive = no such curve, though single readings can be large; an effect the other way counts as inactive or inconclusive.

Tests used:
[1] = qHTS for differential inhibitors of proliferation of Plasmodium falciparum line D10 (AID 1877);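 also: parasites grown with compound for 72 h before DNA staining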; also: potency is read from the fitted curve at half-maximal effect
[2] = qHTS for differential inhibitors of proliferation of Plasmodium falciparum line Dd2 (AID 1882); conditions: Potency: Plasmodium falciparum Dd2 proliferation inhibition;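 also: series mostly up to about 29 µM; compound exposure of 72 h on infected erythrocytes; nearly all actives have a fitted effect of over 65% in size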
Summary of the method: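 RBC culture, 0.3% parasitemia / 2.5% Hct final; cpd added by pin tool in DMSO; 72 h, 37 C, 5% CO2; lysis buffer + SYBR Green I, o/n RT dark; FI 485/535; norm. to artemisinin 0.29 uM and DMSO.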

[3] = qHTS for differential inhibitors of proliferation of Plasmodium falciparum line HB3 (AID 1886); conditions: Potency: Plasmodium falciparum HB3 proliferation inhibition;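 also: parasites grown with compound for 72 h before SYBR Green readout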; also: potency is read from the fitted curve at half-maximal effect
[4] = target: Ferritin light chain (Equus caballus) (UniProt P02791); test: qHTS Validation Assay for Identification of Novel General Anesthetics (AID 2323); also: series mostly up to about 77 µM
Ferritin light chain (Equus caballus), sequence (P02791 2-175 limits assumed): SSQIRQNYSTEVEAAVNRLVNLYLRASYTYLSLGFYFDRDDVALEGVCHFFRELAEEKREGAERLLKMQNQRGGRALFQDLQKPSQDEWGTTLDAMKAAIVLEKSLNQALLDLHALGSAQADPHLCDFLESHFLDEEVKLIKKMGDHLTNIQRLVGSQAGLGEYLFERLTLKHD
Summary of the method: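 Apoferritin from horse spleen (10 uM) was mixed with 1-aminoanthracene at 50% saturation in PBS, then compounds were added. After 10 min at room temperature, fluorescence was read (ex 380 nm, em 535 nm) and normalized to free-probe and complex controls.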

[5] = target: ATP-dependent DNA helicase Q1 (Homo sapiens) (UniProt P46063); test: qHTS Validation Assay for Inhibitors of RecQ-Like Dna Helicase 1 (RECQ1) (AID 2353)
ATP-dependent DNA helicase Q1 (Homo sapiens), sequence (P46063 whole entry, looked up): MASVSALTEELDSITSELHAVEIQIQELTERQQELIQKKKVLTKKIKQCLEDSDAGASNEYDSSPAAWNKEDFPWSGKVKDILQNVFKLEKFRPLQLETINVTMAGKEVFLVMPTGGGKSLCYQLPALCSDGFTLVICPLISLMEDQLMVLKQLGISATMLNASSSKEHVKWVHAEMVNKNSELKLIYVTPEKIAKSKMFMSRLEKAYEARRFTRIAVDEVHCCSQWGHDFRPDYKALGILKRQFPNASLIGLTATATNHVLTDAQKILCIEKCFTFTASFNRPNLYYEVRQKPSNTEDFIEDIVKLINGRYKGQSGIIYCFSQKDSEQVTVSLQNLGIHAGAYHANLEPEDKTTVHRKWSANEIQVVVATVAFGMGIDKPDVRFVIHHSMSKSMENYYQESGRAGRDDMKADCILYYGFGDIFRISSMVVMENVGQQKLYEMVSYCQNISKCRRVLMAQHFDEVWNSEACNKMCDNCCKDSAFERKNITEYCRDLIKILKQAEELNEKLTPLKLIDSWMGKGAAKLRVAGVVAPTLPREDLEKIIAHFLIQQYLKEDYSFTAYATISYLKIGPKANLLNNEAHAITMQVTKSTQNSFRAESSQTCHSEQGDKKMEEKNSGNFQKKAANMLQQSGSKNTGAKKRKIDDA
Summary of the method: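 RECQ1T1 50 nM; forked duplex (20 bp + 30-nt ss tails) 200 nM, ATP 2 mM final; pH 8.0, 2 mM MgCl2, 2.5 ug/ml poly(dI-dC); 15 min compound preincubation; discontinuous kinetic read over 2 h at RT.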

[6] = Cytometric Cell-Based qHTS for Inhibitors of the mTORC1 Signaling Pathway in MEF (Tsc2-/-, p53-/-) Cells (AID 2660);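 also: Tsc2 and p53 null MEFs carrying empty vector with compound for 24 h; percent of cells above a phospho-rpS6 to PI ratio cutoff in each well; series mostly up to about 38 µM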
Summary of the method: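 Cells are plated, treated with compound for 24 hrs at 37 degree Celsius, then fixed, blocked and immunostained for phospho-rpS6 Ser235/236. Propidium iodide counterstain follows. Per-well % positive cells is derived from the PI-normalized phospho-S6 signal.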

[7] = High Content Imaging Cell-Based qHTS for Inhibitors of the mTORC1 Signaling Pathway in MEF (Tsc2-/-, p53-/-) Cells (AID 2666);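 also: percent of cells scored positive for phospho-rpS6 Ser235/236 immunostaining by imaging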
Summary of the method: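 MEF Tsc2-/- p53-/- (empty vector), DMEM/10% FBS; cpd 24 h 37 °C; PFA fix, Alexa-488 p-rpS6 S235/236 Ab, Hoechst; imaged; rapamycin-defined inhibition; % positive cells/well.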

[8] = High Content Imaging Cell-Based qHTS for Inhibitors of the mTORC1 Signaling Pathway in MEF Cells (AID 2667);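 also: Tsc2-/- p53-/- MEFs stably re-expressing wild-type Tsc2 exposed 24 h; series mostly up to about 38 µM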
Summary of the method: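 Read-out is the share of phospho-rpS6-positive cells per well, from Hoechst-normalized Alexa-488 Ser235/236 staining imaged on IN Cell. Cells: WT Tsc2-expressing Tsc2-/-, p53-/- MEFs exposed to compound for 24 hrs.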

[9] = Validation screen for small molecules that induce DNA re-replication in MCF 10A normal breast cells (AID 463097); also: nearly all actives have a fitted effect of over 60% in size; also: potency is read from the fitted curve at half-maximal effect
Summary of the method: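 DNA re-replication was detected as a rise in nuclei with elevated Hoechst fluorescence after a 48 hr compound exposure of MCF 10A cells at 37 C.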

[10] = target: Ubiquitin carboxyl-terminal hydrolase 2 (Homo sapiens) (UniProt O75604); test: qHTS Validation Assay for Inhibitors of Ubiquitin-specific Protease USP2a Using CHOP2 as the Reporter (AID 463106)
Ubiquitin carboxyl-terminal hydrolase 2 (Homo sapiens), sequence (O75604 whole entry, looked up): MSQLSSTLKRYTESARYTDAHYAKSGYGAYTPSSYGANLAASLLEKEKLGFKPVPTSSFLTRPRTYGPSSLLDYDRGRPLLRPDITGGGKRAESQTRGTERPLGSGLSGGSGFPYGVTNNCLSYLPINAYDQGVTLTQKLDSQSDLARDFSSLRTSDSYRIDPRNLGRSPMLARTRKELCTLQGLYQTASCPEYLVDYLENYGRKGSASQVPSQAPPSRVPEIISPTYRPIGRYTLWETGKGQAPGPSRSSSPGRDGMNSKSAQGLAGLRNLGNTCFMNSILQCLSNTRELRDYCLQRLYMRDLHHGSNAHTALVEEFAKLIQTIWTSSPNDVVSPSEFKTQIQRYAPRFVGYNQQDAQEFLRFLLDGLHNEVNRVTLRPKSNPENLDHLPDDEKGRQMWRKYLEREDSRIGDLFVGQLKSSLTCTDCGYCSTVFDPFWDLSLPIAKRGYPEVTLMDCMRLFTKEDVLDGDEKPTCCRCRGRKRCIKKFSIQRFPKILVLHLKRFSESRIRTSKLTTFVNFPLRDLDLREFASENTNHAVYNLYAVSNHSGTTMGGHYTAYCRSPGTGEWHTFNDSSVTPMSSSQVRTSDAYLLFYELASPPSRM
Summary of the method: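 Fluorescence read-out at Ex 485nm/Em 531nm after 60min RT, following addition of 25nM Ub-CHOP2 plus 25nM reporter substrate to USP2 core (10nM) pretreated 30min with compound. Data normalized to NEM full inhibition; concentration-response curves fitted.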

[11] = target: DNA polymerase III PolC-type (Bacillus subtilis (strain 168)) (UniProt P13267); test: qHTS Validation Assay for the Inhibitors of DNA Replication in Gram-Positive Bacteria (AID 485295);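 also: reconstituted holoenzyme with PolC plus beta clamp SSB and primase; PicoGreen fluorescence of double-stranded DNA made on primed circular M13 template; series mostly up to about 57 µM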
DNA polymerase III PolC-type (Bacillus subtilis (strain 168)), sequence (P13267 whole entry, looked up): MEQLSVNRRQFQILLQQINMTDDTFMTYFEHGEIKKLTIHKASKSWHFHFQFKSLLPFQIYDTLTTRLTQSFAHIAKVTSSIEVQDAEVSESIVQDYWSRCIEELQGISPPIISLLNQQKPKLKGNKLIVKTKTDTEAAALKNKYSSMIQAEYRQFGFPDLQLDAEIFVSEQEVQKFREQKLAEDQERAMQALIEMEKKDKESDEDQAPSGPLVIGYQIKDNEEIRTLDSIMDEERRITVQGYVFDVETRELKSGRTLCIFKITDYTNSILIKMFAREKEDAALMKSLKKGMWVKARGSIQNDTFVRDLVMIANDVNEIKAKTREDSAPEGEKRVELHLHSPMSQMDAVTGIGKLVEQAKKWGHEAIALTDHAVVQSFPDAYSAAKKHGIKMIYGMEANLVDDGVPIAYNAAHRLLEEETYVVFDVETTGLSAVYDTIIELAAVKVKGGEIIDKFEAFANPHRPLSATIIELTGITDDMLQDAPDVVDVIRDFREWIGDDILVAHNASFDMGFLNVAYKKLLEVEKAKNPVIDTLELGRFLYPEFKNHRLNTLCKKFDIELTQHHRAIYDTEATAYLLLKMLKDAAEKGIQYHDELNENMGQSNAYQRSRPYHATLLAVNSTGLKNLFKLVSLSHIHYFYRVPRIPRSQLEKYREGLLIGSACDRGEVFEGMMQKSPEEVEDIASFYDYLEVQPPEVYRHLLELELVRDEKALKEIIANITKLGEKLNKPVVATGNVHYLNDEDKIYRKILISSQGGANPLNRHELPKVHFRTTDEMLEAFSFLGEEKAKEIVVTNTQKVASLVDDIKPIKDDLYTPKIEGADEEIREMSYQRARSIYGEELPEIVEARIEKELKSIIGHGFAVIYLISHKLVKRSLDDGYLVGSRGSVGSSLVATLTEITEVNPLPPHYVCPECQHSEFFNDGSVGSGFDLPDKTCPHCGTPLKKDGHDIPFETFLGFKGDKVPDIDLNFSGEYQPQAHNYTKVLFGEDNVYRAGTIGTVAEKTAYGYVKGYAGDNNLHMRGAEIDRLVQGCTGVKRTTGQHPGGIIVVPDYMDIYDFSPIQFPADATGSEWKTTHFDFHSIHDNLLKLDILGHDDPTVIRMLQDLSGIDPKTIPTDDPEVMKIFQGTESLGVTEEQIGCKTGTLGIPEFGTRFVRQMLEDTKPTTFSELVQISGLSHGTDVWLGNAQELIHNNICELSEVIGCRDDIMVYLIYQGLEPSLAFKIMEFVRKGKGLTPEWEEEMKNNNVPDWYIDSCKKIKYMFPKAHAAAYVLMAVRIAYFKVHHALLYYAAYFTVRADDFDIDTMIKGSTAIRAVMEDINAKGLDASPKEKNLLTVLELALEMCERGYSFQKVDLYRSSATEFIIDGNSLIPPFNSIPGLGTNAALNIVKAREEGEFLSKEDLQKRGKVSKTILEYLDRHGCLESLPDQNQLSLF
Summary of the method: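 Primed replication of single-stranded M13Gori by a four-protein B. subtilis holoenzyme is measured at room temperature. Double-stranded product is quantified by PicoGreen fluorescence after an EDTA stop; inhibition is scaled between DMSO and EDTA controls.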

[12] = target: Tumor susceptibility gene 101 protein (Homo sapiens) (UniProt Q99816); test: qHTS Validation Assay for Iinhibitors of HIV-1 Budding by Blocking the Interaction of PTAP/TSG101 (AID 485342; calls by dose curve)
Tumor susceptibility gene 101 protein (Homo sapiens), sequence (Q99816 whole entry, looked up, the tested form may be a part): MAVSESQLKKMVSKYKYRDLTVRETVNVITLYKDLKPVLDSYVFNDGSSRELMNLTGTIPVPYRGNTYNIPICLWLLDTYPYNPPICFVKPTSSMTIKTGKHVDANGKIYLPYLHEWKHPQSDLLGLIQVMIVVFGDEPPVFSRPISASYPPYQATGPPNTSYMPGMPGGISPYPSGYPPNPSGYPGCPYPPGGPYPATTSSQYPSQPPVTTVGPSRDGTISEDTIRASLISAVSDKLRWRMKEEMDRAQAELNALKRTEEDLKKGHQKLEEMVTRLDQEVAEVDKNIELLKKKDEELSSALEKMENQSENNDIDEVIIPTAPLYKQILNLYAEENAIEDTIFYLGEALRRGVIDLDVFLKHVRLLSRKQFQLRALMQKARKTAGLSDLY
Summary of the method: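 Fluorescence anisotropy measured PTAP-Tsg101 interaction. Final concentrations were 10 uM protein domain and 50 nM labeled peptide, equilibrated 20 min at room temperature.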

[13] = qHTS Validation Assay to Find Inhibitors of Chronic Active B-Cell Receptor Signaling (AID 485345; active = well fitted curve in the direction sought with a large enough effect in the main read-out, with a control signal flat, not every such curve was filed as active)
Summary of the method: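 TMD8 ABC-DLBCL cells stably carrying doxycycline-inducible IkappaBalpha–green luciferase fusion plus unfused red luciferase; compounds 46 uM to 3 nM, 4 h at 37C with doxycycline. Corrected green/red luminescence ratio normalized to 10 uM MG-132 and basal cell wells; curves fitted.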

[14] = qHTS Assay for Modulators of Human Peripheral Myelin Protein 22 (PMP22) Expression/Activity (AID 1967; active = well fitted curve in the direction sought with a large enough effect in the signal ratio; the % refers to the signal ratio)
Summary of the method: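 Quantitative HTS in a mouse Schwann cell line expressing dual click beetle luciferases: Pmp22 promoter (green) and control EF-alpha promoter (red). After 24h treatment, corrected green/red signal ratio gave %Activity relative to untreated cells.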

[15] = Cytometry Cell-Based qHTS for Inhibitors of the mTORC1 Signaling Pathway in MEF cells (AID 2668);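 also: Tsc2-/- p53-/- mouse embryonic fibroblasts stably re-expressing wild-type Tsc2; percent cells positive for phospho-rpS6 Ser235/236 relative to propidium iodide stain; series mostly up to about 38 µM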
Summary of the method: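 Pathway inhibition in WT Tsc2-rescued Tsc2-/-, p53-/- MEFs is measured as the Alexa-488 phospho-rpS6 to propidium iodide intensity ratio after 24 hrs of compound at 37 degree Celsius. PI-stained cell number gives viability.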

[16] = target: RecQ-like DNA helicase BLM (Homo sapiens) (UniProt P54132); test: qHTS Validation Assay for Inhibitors of Bloom's syndrome helicase (BLM) (AID 2364); also: potency is read from the fitted curve at half-maximal effect
RecQ-like DNA helicase BLM (Homo sapiens), sequence (P54132 whole entry, looked up): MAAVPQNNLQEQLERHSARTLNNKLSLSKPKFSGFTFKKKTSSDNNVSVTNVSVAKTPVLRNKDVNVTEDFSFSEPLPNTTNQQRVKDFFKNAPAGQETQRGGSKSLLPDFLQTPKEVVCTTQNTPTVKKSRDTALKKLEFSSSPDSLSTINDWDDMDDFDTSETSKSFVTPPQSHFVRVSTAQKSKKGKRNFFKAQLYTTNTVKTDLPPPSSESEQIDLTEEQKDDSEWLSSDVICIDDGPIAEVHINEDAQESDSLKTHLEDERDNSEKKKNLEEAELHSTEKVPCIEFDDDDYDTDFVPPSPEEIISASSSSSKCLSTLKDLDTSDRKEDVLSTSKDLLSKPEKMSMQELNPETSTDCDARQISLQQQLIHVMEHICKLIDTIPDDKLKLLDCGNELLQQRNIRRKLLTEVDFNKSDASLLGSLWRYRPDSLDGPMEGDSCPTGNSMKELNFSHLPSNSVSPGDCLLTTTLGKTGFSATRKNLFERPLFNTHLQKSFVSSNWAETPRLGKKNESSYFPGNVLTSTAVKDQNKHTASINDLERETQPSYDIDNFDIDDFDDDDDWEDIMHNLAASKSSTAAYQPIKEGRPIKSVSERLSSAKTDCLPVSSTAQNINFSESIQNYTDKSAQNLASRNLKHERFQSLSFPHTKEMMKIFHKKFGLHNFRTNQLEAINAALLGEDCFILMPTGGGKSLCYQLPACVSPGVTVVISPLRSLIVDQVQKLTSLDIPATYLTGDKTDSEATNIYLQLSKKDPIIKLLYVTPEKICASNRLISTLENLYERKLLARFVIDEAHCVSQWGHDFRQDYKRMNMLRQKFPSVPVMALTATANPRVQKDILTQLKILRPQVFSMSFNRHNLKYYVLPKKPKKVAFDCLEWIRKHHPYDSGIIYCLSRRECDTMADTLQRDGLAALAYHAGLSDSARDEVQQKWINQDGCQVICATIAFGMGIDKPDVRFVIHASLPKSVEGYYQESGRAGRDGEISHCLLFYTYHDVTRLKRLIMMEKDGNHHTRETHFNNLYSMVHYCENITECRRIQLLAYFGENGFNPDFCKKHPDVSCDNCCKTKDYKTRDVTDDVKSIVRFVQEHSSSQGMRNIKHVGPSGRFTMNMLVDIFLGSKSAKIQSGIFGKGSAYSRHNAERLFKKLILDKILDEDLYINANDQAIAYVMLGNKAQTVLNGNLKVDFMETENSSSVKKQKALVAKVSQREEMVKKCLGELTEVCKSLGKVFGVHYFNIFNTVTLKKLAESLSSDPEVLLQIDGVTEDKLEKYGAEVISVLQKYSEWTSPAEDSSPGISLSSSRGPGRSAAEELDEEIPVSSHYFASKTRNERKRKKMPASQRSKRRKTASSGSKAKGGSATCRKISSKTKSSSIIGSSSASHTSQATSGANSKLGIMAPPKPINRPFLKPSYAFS
Summary of the method: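 50 nM BLM preincubated 15 min at room temperature with compound in pH 8.0 Tris buffer containing 2.5 ug/ml poly(dI-dC); started with 200 nM TAMRA/BHQ-2 forked duplex and 2 mM ATP (final). Unwinding read as TAMRA fluorescence increase, two reads 2 h apart.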

[17] = qHTS for differential inhibitors of proliferation of Plasmodium falciparum line W2 (AID 1883); conditions: Potency: Plasmodium falciparum W2 proliferation inhibition;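 also: parasites grown with compound for 72 h before lysis and staining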; also: potency is read from the fitted curve at half-maximal effect

Measured: Potency

CC(N)(Cc1ccc(O)c(O)c1)C(=O)O (stereo not given)
not listed: [14] | [15] | [16] | [17]
inactive: all other assays above

N#Cc1cc2nc(O)c(O)nc2cc1[N+](=O)[O-]
not listed: [4] | [12] | [16] | [17]
inactive: all other assays above

Nc1ccc(N2C(=O)c3ccccc3C2=O)c(Cl)c1
not listed: [4] | [14] | [17]
inactive: all other assays above

O=c1onc2n1-c1cc(Br)ccc1OC2
not listed: [12] | [14] | [16] | [17]
inactive: all other assays above

O=C(O)Cc1ccc(O)c(O)c1
not listed: [4] | [14] | [16] | [17]
inactive: all other assays above

COC1(C2=NCCN2)COc2ccccc2O1 (stereo not given)
not listed: [12] | [16] | [17]
inactive: all other assays above

COc1cc(N)c(Cl)cc1C(=O)OCCN1CCCCC1
not listed: [4] | [17]
inactive: all other assays above

Clc1nccc2c1ccc1ccccc12
not listed: [11] | [14] | [17]
inactive: all other assays above

CC#CCOC(=O)c1c(C)nc2sc3c(c2c1N)CCC(O)C3 (stereo not given)
not listed: [4] | [9] | [12] | [14] | [16] | [17]
inactive: all other assays above

CN1CCC2(CCN3CCc4c(oc5ccccc45)C3C2)N(C)C1=O (stereo not given)
not listed: [3] | [14] | [15] | [16] | [17]
inactive: all other assays above

CNCCNS(=O)(=O)c1cccc2cnccc12
not listed: [13] | [14] | [17]
inactive: all other assays above

Cc1cc2c(cc1Cl)N(C(=O)Nc1ccnc3ccccc13)CC2
not listed: [14] | [16] | [17]
inactive: all other assays above

O=C(O)c1ccccc1Nc1cccc(OCc2ccc3ccccc3n2)c1
not listed: [13] | [14] | [16] | [17]
inactive: all other assays above

CCCCCCCCCCC/C=C\C(C)(C)/C=C\CCCC(=O)O
active: [16] 25.1 µM
not listed: [4] | [5] | [9] | [10] | [17]
inactive: all other assays above

O=C(O)c1cc2cc(F)ccc2[nH]1
not listed: [3] | [17]
inactive: all other assays above

O=c1[nH]c2cc(Cl)ccc2c(O)c1-c1ccc(Oc2ccccc2)cc1
not listed: [13] | [16] | [17]
inactive: all other assays above

Nc1ncnc2c1ncn2C1CCCO1 (stereo not given)
not listed: [4] | [10] | [13] | [14] | [15] | [16] | [17]
inactive: all other assays above

COc1ccc(C(=O)NCc2cccnc2)cc1C(=O)NCc1cccnc1
not listed: [4] | [16] | [17]
inactive: all other assays above

COc1cc(CNC(=O)CCCCCCC(C)C)ccc1O
not listed: [4] | [14] | [16] | [17]
inactive: all other assays above

Oc1cc(O)c2c(c1)O[C@H](c1ccc(O)c(O)c1)[C@@H](O)C2
not listed: [14] | [15] | [16] | [17]
inactive: all other assays above

C[C@H](O)C(=O)C1=Nc2c(nc(N)[nH]c2=O)NC1
not listed: [16] | [17]
inactive: all other assays above

CCCc1c(-c2ccc(O)cc2)nn(-c2ccc(O)cc2)c1-c1ccc(O)cc1
not listed: [9] | [10] | [13] | [14] | [16] | [17]
inactive: all other assays above

O=C(O)/C(=C/c1c(C(=O)O)[nH]c2cc(Cl)cc(Cl)c12)c1ccccc1
not listed: [12] | [13] | [14] | [16] | [17]
inactive: all other assays above

C#CC(N)CCC(=O)O (stereo not given)
not listed: [17]
inactive: all other assays above

CCCCCC[C@@H]([C@@H](C)O)n1cnc2c(N)ncnc21
not listed: [16] | [17]
inactive: all other assays above

N=C(N)SCCc1cnc[nH]1
not listed: [17]
inactive: all other assays above

NC(=O)c1cc[n+](CC2=C(C(=O)O)N3C(=O)[C@@H](NC(=O)[C@@H](c4ccccc4)S(=O)(=O)[O-])[C@H]3SC2)cc1
not listed: [17]
inactive: all other assays above

Nc1ncnc2c1ncn2C1CCCC1
not listed: [3] | [14] | [16] | [17]
inactive: all other assays above

c1ccc(C2CN3CCSC3=N2)cc1 (stereo not given)
not listed: [11] | [14] | [17]
inactive: all other assays above

Nc1ccc(-c2ccc3ccccc3n2)cc1
active: [9] 12.6 µM
not listed: [3] | [14] | [15] | [16] | [17]
inactive: all other assays above

O=C(O)Cc1c[nH]c2ccc(O)cc12
not listed: [3] | [4] | [13] | [14] | [17]
inactive: all other assays above

NCCCNCCCCNCCCN
not listed: [14] | [17]
inactive: all other assays above

CN[C@H](CC(=O)O)C(=O)O
not listed: [2] | [13]
inactive: all other assays above

NCC(O)(CS(=O)(=O)O)c1ccc(Cl)cc1 (stereo not given)
not listed: [2] | [15] | [16]
inactive: all other assays above

N=C(N)c1ccc(N)cc1
active: [17] 14.1 µM
not listed: [2]
inactive: all other assays above

CCCC(=O)NCCc1c2n(c3ccc(OC)cc13)CCCc1ccccc1-2
active: [1] 12.6 µM | [17] 7.94 µM | [3] 11.2 µM
inactive: [5] | [6] | [7] | [8] | [11] | [12]
